Screens as filed in PubChem BioAssay.
Only some compounds are listed: those with a hit (about 2.3% of all), similar ones and a draw of the others.
CHT block – inhibits the human high affinity choline transporter | Q9GZV3 | CHT-expressing cells, membrane potential dye, choline response; active compounds read low | B-score at 10 µM | 310,000 tested, 0.86% active | AID 488975;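 active = B-score over 3 SD under the library average, and starting fluorescence ratio not unusually high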;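 also: choline stimulus applied at its EC90 after an EC20 pre-addition; B-score computed on integrated fluorescence ratio after choline addition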
CHT PAM – allosterically activates the human high affinity choline transporter. B-score at 10 µM. 310,000 tested, 0.49% active. CHT-expressing cells, membrane potential dye, choline EC20; active compounds read high; LV-AA mutant CHT in HEK293 cells. Q9GZV3;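 active = initial fluorescence not abnormally high and integrated response B-score, plate-corrected, over 3 SD above library mean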
TMEM16A inh – blocks the mouse calcium-activated chloride channel TMEM16A | normalized B-score (activity score, 25-100; higher = stronger inhibition) at 10 µM | AID 588511 | HEK293 TMEM16A/YFP iodide influx fluorescence, ionomycin | Q8BHY3 | 310,000 tested, 1.2% active;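 active = ratio plate-corrected score three or more library SD toward inhibition, starting fluorescence score within five deviations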;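 also: score derived from kinetic fluorescence span divided by baseline fluorescence per well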
TMEM16A act – mouse TMEM16A channel activation, primary screen; B-score at 10 µM; HEK293 TMEM16A/YFP-H148Q/I152L, iodide quench fluorescence; active compounds read low; 340,000 tested, 0.3% active; Q8BHY3;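 active = fluorescence-ratio B-score plate-corrected deviation score at least 3 library SD below zero, with starting fluorescence score within 5 deviations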;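 also: channel opened by trigger with iodide after compound preincubation; score built on the fluorescence ratio of max minus min over baseline; more negative score means more quench and so TMEM16A activation or potentiation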
Hits are given with their value; 0 = inactive; - = no result shown.

SMILES	CHT block	CHT PAM	TMEM16A inh	TMEM16A act
COc1ccc(OC)c(Nc2nc(NCCO)c3ccccc3n2)c1	0	0	0	0
COc1ccc(Cl)cc1NS(=O)(=O)c1cccc(C(=O)NCCCN2CCCC2=O)c1	0	0	0	0
CC(OC(=O)c1ccc(NC(=O)CC#N)cc1)C(=O)Nc1ccc(Oc2ccccc2)cc1 (centres undefined)	0	0	0	0
Cc1[nH]n(-c2ccccc2)c(=O)c1C(C[N+](=O)[O-])c1ccc(Br)cc1 (centres undefined)	0	0	25	0
Cc1ccc(S(=O)(=O)N2CCC(NC(=O)c3cccc(C)c3)CC2)cc1	0	0	0	-7.1
Cc1nn(C(=O)c2ccco2)c(C)c1Sc1ccc([N+](=O)[O-])cc1	0	0	0	0
COc1cccc(CNC(=O)CSCc2cnn(-c3ccccc3)c2-n2cccc2)c1OC	0	0	100	0
COc1ccccc1CNC(=O)COC(=O)CSc1ccc(Cl)cc1	0	0	0	0
Cc1c(O)cc2n(c1=O)-c1ccc(Cl)cc1C2(C)C	0	0	0	0
Cc1nc(SC(C)C(=O)NC2CCCC2)c2ccccc2n1 (centres undefined)	-	-	-	-31
CC(C)NS(=O)(=O)c1ccc(NC(=O)C(C)Oc2ccc(C(=O)c3ccccc3)cc2)cc1 (centres undefined)	0	0	100	0
N#Cc1c(C(F)(F)F)cc(-c2ccccc2Cl)[nH]c1=O	0	0	100	0
Cc1ccc([C@@H]2CC=C(C(=O)O)[C@H](c3ccccc3F)N2S(=O)(=O)c2ccc(C)cc2)cc1	0	0	0	-24
Cc1cccc(NS(=O)(=O)c2ccc(C3CCCCC3)cc2)c1	0	0	25	0
COc1ccc(O[C@H]2C=C[C@@H](c3ccccc3)O[C@@H]2COC(=O)CC/C(C)=N/OC[C@@H](O)COCc2ccco2)cc1	0	0	25	-
CCOC(=O)c1ccc2c(c1)N(CC#N)C(=O)C(C)(C)O2	0	0	25	0
O=C(Cc1ccc(Br)c2ccccc12)N/N=C/c1ccccn1	0	0	25	0
Cc1nc(Nc2ccc(S(N)(=O)=O)cc2)sc1C(=O)Nc1ccccc1	0	0	0	-8.88
CC(C)C(=O)c1cc2c(cc1NC(=O)Nc1cccc3ccccc13)OCCO2	0	0	0	-
Cc1ccc(S(=O)(=O)Nc2ccccc2-c2ccccc2NS(=O)(=O)c2ccc(C)cc2)cc1	0	0	100	0
COC(=O)c1ccc2c(c1)C(C)(C)C(/C=C/c1ccccc1O)=[N+]2C	0	7.2	0	0
CN1/C(=C\C=C(/C#N)C(=O)Nc2ccc(Cl)cc2)C(C)(C)c2ccccc21	0	0	0	0
COC(=O)[C@]1(CC(C)C)N[C@H](c2ccc(-c3cccc(Cl)c3)cc2)[C@@H]2C(=O)N(C)C(=O)[C@@H]21	0	0	0	-8.6
N=C1/C(=C\c2ccc(OC(=O)c3ccccc3Cl)cc2)C(=O)N=C2SC(N3CCOCC3)=NN12	0	0	0	0
Cc1sc2ccc3sccc3c2[n+]1C	0	12	0	0
SMILES	CHT block	CHT PAM	TMEM16A inh	TMEM16A act
Cc1ccc(-n2cc(C(=O)c3cc(Cl)ccc3O)cc(C#N)c2=O)cc1	0	0	25	0
CCOC(=O)c1c(NC(=O)/C=C/C(=O)O)sc(C)c1-c1ccc(C(C)(C)C)cc1	0	0	25	0
Nc1cc(S(=O)(=O)Nc2ccccc2Cl)ccc1N1CCOCC1	0	0	0	0
CCOC(=O)Nc1cccc(NC(=O)c2ccccc2F)c1	0	0	0	-10.1
COc1ccc(CCC(=O)N2CCc3ccccc32)cc1	0	0	0	0
CCOc1cc(CNCCO)cc(Br)c1OCc1ccc(Cl)cc1Cl	0	0	100	0
O=C1CCC2(CCCCC2)N1	-	-	-	0
Clc1ccc(SCc2nc3ccccc3[nH]2)cc1	0	0	0	0
Cc1cc(NC(=O)c2ccc(S(=O)(=O)N3CCCC3)cc2)nc2c1c(=O)oc1ccccc12	-	-	-	-14
O=C(COC(=O)C1(c2ccc(Cl)cc2)CCCC1)Nc1ncc(C(F)(F)F)cc1Cl	0	0	100	0
CCCC1(c2ccccc2)NC(=O)N(CC(=O)Nc2cc(OC)cc(OC)c2)C1=O (centres undefined)	0	0	0	0
Cc1ccc(-n2c(C)nn(CC3CC3)c2=O)cc1	0	0	0	0
N#Cc1ccc(C(=O)Nc2nnc(-c3cccs3)o2)cc1	0	0	0	0
O=C(CSc1ccc(Cl)cc1)N1CCC(c2nc3ccccc3s2)CC1	0	0	100	0
COc1ccc2c(c1C)CCC(C)(C#N)C2=O (centres undefined)	-	-	-	0
Cc1c(N(C)C(=O)c2ccccc2F)c(=O)n(-c2ccccc2)n1C	0	0	0	-6.5
NCCCn1c(C(=O)c2cc(Cl)c(N)c(Cl)c2)c2ccc([N+](=O)[O-])cc2[n+]1[O-]	-5.5	0	0	0
Cc1cccc(NC(=O)CCS(=O)(=O)c2cc3c(cc2Cl)NC(=O)CO3)c1	0	0	0	0
CN(C)S(=O)(=O)c1ccc(C(=O)Nc2nnc(SCc3cccc(F)c3)s2)cc1	0	0	0	0
Cc1cccc(-c2cnn(-c3cccc([N+](=O)[O-])c3)c2N)c1	0	0	0	0
COc1cc(CC(=O)OCC(=O)Nc2sccc2C(N)=O)cc(OC)c1OC	0	0	100	0
Cc1cc(Cl)c(S(=O)(=O)N2CCN(c3ccc(F)cc3)CC2)cc1OCC(=O)NC1CCCCC1	0	0	25	0
COc1ccc(NC(=O)Cn2c(CCC(=O)O)ccc2-c2ccc(C)cc2)cc1	0	0	0	0
COC(=O)C(Nc1ccccc1Cl)(c1cc(C)c(O)c(C)c1)C(F)(F)F (centres undefined)	0	0	100	0
Cc1cccc(NC(=O)c2cccc(NS(=O)(=O)c3ccc(Cl)cc3)c2)c1	0	0	100	0
SMILES	CHT block	CHT PAM	TMEM16A inh	TMEM16A act
CN(C)S(=O)(=O)N1CCC(Oc2ccc(C(=O)N3CCCCCCC3)cc2)CC1	0	0	0	0
Cc1ccc(-c2nc3cccnc3o2)cc1NC(=O)COc1ccc(Cl)cc1C	0	0	0	0
O=C(CCc1ccccc1)Nc1ccc(F)cc1F	0	0	0	0
CCOC(=O)c1sc(NC(=O)c2c(OC)cccc2OC)nc1C	0	0	0	0
Cc1ccc(NS(=O)(=O)c2cc([N+](=O)[O-])ccc2NNC(=S)Nc2cccc(Cl)c2)c(C)c1	0	0	100	0
O=Cc1coc2c(ccc3ccccc32)c1=O	-6.5	0	0	-
O=C1CC(c2ccc(S(=O)(=O)Nc3cc(C(F)(F)F)cc(C(F)(F)F)c3)cc2)CN1 (centres undefined)	0	0	0	0
CCOC(=O)CSc1cc(CS(C)(=O)=O)nc(-c2ccccn2)n1	0	0	0	-6.6
